Measurements published in PubChem BioAssay.
The source made the active and inactive calls.

What was measured:
[1] = test system: PRMT1 (protein arginine N-methyltransferase 1); experiment: PRMT1 binders on small-molecule microarrays, primary screen, biochemical, small-molecule microarray, 635 nm fluorescence (AID 1088); details: small-molecule microarray binding, higher = more signal;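 also: binding of Prmt1 protein to compounds spotted on small-molecule microarray slides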
[2] = yeast growth modulation, basal conditions, primary screen, YJM789 clinical isolate, OD600, 24 h (AID 1089);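 also: growth of clinical yeast isolate S. cerevisiae YJM 789 seeded 1000 cells per well; test concentration not given here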; details: S. cerevisiae YJM789 growth, higher = more signal, called active from +8 up or from −8 down
[3] = fission yeast growth modulation, primary screen, strain 972, OD600, 24 h, no modulator (AID 1090);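 also: basal condition with compound alone and no growth modifier present; test concentration not given here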; details: S. pombe 972 growth, higher = more signal, called active from +8 up or from −8 down
[4] = S. cerevisiae growth modulation with rapamycin, primary screen, strain BY4716, OD600, 96 h (AID 1091); details: higher = more signal, called active from +8 up or from −8 down; also: test concentration not given here
[5] = biological target: Torsin-1A-interacting protein 2 (Homo sapiens) (UniProt Q8NFQ8); experiment: LULL1 binders on small-molecule microarray, primary screen, cell lysate, human LULL1 lysate, 635/667 nm fluorescence (AID 1092); details: hLULL1 lysate binding, 635 nm fluorescence, higher = more signal;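 also: probe is lysate of COS7 cells overexpressing human LULL1; score merges per-feature 667 nm fluorescence with signal-to-noise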
Torsin-1A-interacting protein 2 (Homo sapiens), sequence (Q8NFQ8 whole entry, looked up): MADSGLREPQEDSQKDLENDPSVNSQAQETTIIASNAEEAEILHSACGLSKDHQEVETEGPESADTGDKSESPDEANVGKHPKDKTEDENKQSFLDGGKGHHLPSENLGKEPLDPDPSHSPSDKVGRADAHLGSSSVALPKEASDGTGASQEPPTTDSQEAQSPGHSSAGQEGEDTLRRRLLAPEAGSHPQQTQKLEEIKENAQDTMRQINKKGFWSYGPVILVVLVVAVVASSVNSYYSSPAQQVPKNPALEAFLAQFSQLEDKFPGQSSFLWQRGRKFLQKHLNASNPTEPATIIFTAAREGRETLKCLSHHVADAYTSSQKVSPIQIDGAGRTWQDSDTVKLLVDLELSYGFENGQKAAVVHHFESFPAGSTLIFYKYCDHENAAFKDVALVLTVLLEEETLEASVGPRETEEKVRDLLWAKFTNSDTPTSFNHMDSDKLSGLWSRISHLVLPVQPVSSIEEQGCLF

[6] = E. coli growth modulation, two-sided OD650, primary screen, E. coli filamentation project, strain DRC41, 24 h (AID 1093); details: OD650, 24 h, higher = more signal, called active from +8 up or from −8 down;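 also: MC1000 strain lacking acrAB efflux and sulA so SOS filamentation is blocked; test concentration not given here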
[7] = small-molecule microarray binders of probe aLefty2, primary screen, biochemical, biotinylated probe, 635/667 nm fluorescence (AID 1094); details: higher = more signal;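 also: score merges spot fluorescence near 667 nm with spot signal-to-noise ratio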
[8] = test system: Noggin (protein binding on small-molecule microarray); experiment: Noggin binders on small-molecule microarray, primary screen, biochemical, 635/667 nm fluorescence (AID 1095); details: 635 nm fluorescence, higher = more signal;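 also: score merges 667 nm feature fluorescence with signal to noise over triplicate slides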
[9] = biological target: Neurogenic locus notch homolog protein 3 (Homo sapiens) (UniProt Q9UM47); experiment: NOTCH3 binders on small-molecule microarray, primary screen, biochemical, 635/667 nm fluorescence (AID 1096); details: NOTCH3 binding, 635 nm fluorescence, higher = more signal
Neurogenic locus notch homolog protein 3 (Homo sapiens), sequence (Q9UM47 whole entry, looked up): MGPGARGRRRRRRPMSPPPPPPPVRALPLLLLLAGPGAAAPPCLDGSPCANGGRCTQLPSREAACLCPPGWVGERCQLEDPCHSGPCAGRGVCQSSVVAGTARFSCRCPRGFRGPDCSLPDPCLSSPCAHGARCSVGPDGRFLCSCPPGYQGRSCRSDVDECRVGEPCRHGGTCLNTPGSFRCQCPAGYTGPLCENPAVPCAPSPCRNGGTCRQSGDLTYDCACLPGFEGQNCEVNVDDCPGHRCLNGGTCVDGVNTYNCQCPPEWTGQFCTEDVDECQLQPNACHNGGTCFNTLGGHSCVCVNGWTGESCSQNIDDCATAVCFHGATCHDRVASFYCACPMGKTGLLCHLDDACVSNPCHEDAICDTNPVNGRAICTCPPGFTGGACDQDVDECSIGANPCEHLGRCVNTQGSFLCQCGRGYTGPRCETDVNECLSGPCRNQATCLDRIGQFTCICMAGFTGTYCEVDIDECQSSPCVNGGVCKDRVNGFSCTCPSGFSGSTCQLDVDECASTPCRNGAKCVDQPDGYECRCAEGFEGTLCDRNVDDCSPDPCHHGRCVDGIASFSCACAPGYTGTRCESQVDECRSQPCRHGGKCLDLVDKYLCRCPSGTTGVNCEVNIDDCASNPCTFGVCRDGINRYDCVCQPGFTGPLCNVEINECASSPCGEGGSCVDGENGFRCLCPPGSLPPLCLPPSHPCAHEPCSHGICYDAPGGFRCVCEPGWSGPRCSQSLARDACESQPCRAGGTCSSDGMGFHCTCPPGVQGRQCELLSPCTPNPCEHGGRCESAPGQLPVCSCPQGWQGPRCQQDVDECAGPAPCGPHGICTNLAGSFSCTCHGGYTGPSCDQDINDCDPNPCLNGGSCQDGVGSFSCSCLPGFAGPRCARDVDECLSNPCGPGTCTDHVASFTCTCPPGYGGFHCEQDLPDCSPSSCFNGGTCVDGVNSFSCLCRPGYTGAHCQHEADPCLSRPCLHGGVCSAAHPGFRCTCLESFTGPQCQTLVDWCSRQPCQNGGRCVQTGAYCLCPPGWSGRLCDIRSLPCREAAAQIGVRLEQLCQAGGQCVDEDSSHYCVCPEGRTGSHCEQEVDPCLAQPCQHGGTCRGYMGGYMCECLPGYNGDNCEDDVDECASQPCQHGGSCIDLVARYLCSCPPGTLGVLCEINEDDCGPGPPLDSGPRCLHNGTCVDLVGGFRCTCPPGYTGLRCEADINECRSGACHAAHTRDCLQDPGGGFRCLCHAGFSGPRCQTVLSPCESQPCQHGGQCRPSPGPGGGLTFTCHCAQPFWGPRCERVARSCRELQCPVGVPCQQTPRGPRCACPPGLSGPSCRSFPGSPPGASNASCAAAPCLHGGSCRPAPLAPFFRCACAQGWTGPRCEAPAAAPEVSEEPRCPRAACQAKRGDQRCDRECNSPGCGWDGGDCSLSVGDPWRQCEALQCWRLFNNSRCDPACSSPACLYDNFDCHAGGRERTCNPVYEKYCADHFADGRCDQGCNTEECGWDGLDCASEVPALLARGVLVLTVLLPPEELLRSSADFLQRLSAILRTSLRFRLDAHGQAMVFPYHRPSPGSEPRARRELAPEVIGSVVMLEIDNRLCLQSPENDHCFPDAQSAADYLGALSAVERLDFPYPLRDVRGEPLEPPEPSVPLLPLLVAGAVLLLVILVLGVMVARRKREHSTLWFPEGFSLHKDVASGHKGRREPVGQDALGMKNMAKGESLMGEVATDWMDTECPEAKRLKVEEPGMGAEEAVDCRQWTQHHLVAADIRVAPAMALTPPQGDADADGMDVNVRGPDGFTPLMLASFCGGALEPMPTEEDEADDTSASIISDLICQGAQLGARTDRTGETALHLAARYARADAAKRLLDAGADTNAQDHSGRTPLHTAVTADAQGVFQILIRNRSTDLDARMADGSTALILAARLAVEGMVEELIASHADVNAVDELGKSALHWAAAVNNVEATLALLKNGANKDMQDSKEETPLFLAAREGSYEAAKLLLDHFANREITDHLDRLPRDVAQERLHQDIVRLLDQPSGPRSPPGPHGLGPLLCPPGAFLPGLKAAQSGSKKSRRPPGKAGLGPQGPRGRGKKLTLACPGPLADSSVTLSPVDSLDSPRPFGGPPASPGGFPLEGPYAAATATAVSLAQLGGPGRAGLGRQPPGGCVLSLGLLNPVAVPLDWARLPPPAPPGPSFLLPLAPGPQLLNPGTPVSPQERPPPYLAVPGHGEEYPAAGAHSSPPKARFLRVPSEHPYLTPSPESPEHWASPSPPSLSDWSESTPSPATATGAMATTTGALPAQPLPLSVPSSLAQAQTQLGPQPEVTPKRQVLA

[10] = small-molecule microarray binders of probe aEGFR, primary screen, biochemical, biotinylated probe, 635/667 nm fluorescence (AID 1097); details: higher = more signal;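 also: probe is a biotinylated anti-EGFR antibody binding compounds printed on slides; score combines fluorescence near 667 nm and signal to noise of each spot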

SMILES	composite z-score [1]	z-score [2]	z-score [3]	z-score [4]	composite z-score [5]	z-score [6]	composite z-score [7]	composite z-score [8]	composite z-score [9]	composite z-score [10]
CN1C(=O)[C@@]2(CCS(=O)(=O)c3ccccc3)N=C(c3ccc(OCCCO)cc3)O[C@H]2c2ccccc21	1.53	-0.175 (inactive)	-0.585 (inactive)	2.05 (inactive)	3.05	0.708 (inactive)	0.276	0.931	0.377	-0.0493
COC1(C)CN(Cc2ccccc2Br)[C@H](/C=C/c2ccccc2)[C@H](Cc2ccccc2)O1 (stereo not given in full)	-0.355	-0.0969 (inactive)	0.239 (inactive)	0.243 (inactive)	-0.92	1.07 (inactive)	-0.231	-0.391	-0.789	-0.159
CN1C(=O)C2C=CC(C(O)Cc3ccccc3)N(N(c3ccccc3)c3ccccc3)C2C1=O (stereo not given)	0.795	-0.179 (inactive)	0.759 (inactive)	1.11 (inactive)	2.22	-1.39 (inactive)	0.107	0.218	0.839	-0.137
COC(=O)Cn1c(C(=O)N2CCCC2)cc2c1C[C@H]1CN(C(=O)c3ccccc3)[C@@](Cc3ccc(F)cc3)(C(=O)OC)[C@@H]21	-0.533	-1.98 (inactive)	0.562 (inactive)	-1.24 (inactive)	2.03	0.782 (inactive)	-0.0199	-0.405	-0.251	-0.363
CC(CO)N1C(=O)[C@@H]2C3C(=O)OCCC/C=C\[C@H]3OC23C=CCN(Cn2nnc4ccccc42)C(=O)[C@@H]13 (stereo not given in full)	-1.18	0.216 (inactive)	-0.152 (inactive)	-0.637 (inactive)	-1.1	0.333 (inactive)	-0.198	-0.254	0.219	-0.152
O=C1OCCC=C[C@H]2OC34C=CCN(c5ccc(Cl)cc5)C(=O)[C@H]3N(CCCCCO)C(=O)[C@@H]4C12 (stereo not given in full)	0.536	-0.579 (inactive)	-1.99 (inactive)	-0.54 (inactive)	2.68	1.71 (inactive)	0.0636	-0.261	0.0841	-0.0671
[N-]=[N+]=Nc1ccccc1[C@@H]1OC(c2ccc(OCCCO)cc2)=N[C@]1(CCS(=O)(=O)c1ccccc1)C(=O)NCCN1CCOCC1	1.55	-0.564 (inactive)	-0.727 (inactive)	0.519 (inactive)	3.15	0.0992 (inactive)	0.383	0.038	0.808	0.354
COC(=O)[C@@]1(Cc2ccc(OC)cc2)[C@H]2c3cc(C(=O)N4CCCC4)n(CCc4cc5ccccc5[nH]4)c3C[C@H]2CN1C(=O)c1ccccc1	0.907	0.596 (inactive)	2.61 (inactive)	1.72 (inactive)	3.43	-0.12 (inactive)	0.507	0.364	1.05	0.0464
CC(=O)N1Cc2ccccc2C[C@]2(N=C(c3ccc(OCCCO)cc3)O[C@@H]2c2ccccc2)C1=O	1.55	0.369 (inactive)	-2.91 (inactive)	13.6 (active)	3.07	1.52 (inactive)	0.0081	0.648	1.07	0.0557
COCCOC(=O)N1C(=O)[C@@]2(c3ccccc31)[C@H](c1ccc(OCCO)cc1)N1[C@H](c3ccccc3)[C@H](c3ccccc3)OC(=O)[C@H]1[C@@H]2C(=O)Nc1nc2ccccc2s1	1.45	0.405 (inactive)	0.371 (inactive)	2.33 (inactive)	3.13	1.16 (inactive)	0.0305	0.396	1.13	-0.0039
O=C1c2ccccc2[C@](Cc2ccccc2I)(C(=O)NCCN2CCOCC2)[C@H](c2ccc(CO)cc2)N1Cc1ccccc1	1.52	0.189 (inactive)	0.0239 (inactive)	-0.477 (inactive)	2.8	0.47 (inactive)	0.182	0.406	1.08	0.225
O=C(N1CCCCC1)[C@@]1(Cc2ccccc2)COC(c2ccc(OCCCO)cc2)=N1	1.31	-0.22 (inactive)	-5.35 (inactive)	1.58 (inactive)	3.21	1.06 (inactive)	0.511	-0.315	0.622	0.548
COC(=O)[C@H](Cc1ccccc1)N1CC(/C=C/C2CC2)=C[C@@H]1[C@@H](O)Cc1ccccc1	1.46	0.107 (inactive)	-3.04 (inactive)	0.423 (inactive)	1.66	0.559 (inactive)	0.0166	0.685	0.9	0.009
C=CCN1C(=O)[C@@]2(CCC(=O)OC(C)(C)C)N=C(c3ccc(OCCCO)cc3)O[C@H]2c2ccccc21	1.47	-1.89 (inactive)	-5.84 (inactive)	1.44 (inactive)	2.71	0.784 (inactive)	0.107	1.24	1.09	-0.146
CN(C)CCCCNC(=O)[C@H]1C[C@H]2C(=O)N[C@@H](CCCCN(C)C)C(=O)N2[C@H]1c1cccc(OCCO)c1	1.53	0.328 (inactive)	1.22 (inactive)	-0.378 (inactive)	2.74	-0.0359 (inactive)	-0.0474	1.38	0.993	-0.219
CCCN1C(=O)[C@]2(Cc3ccccc3)N=C(c3ccc(OCCCO)cc3)O[C@@H]2c2ccccc21	1.54	-0.128 (inactive)	-1.88 (inactive)	0.585 (inactive)	3.26	1.05 (inactive)	-0.0159	1.74	1.13	-0.0605
COC(=O)C1(Cc2ccccc2)C=C2C(=C(C(C)C)C(=O)C2C)CN1 (stereo not given)	-1.15	0.557 (inactive)	-0.315 (inactive)	0.471 (inactive)	2.41	-1.53 (inactive)	0.469	-1.79	-1.05	0.156
C=CCN1C(=O)[C@]2(CC=C)N=C(c3ccc(OCCCO)cc3)O[C@@H]2c2ccccc21	1.45	-1.76 (inactive)	-2.79 (inactive)	0.164 (inactive)	3.13	1.02 (inactive)	0.266	1.33	1.08	0.038
C[C@]12C(=O)N(CCCCCCO)[C@@H]3C(=O)N(c4ccc(Cl)cc4)CC=CC31O[C@@H]1/C=C\CCCOC(=O)C12 (stereo not given in full)	0.807	-2.23 (inactive)	-1.63 (inactive)	-0.695 (inactive)	3.27	1.19 (inactive)	-0.0665	-0.463	-0.353	-0.194
O=C1O[C@@H](c2ccccc2)[C@@H](c2ccccc2)N2[C@@H](c3ccc(O)cc3)[C@]3(C(=O)Nc4ccc(C#CCCO)cc43)[C@@H](C(=O)NC[C@H](O)c3ccccc3)[C@H]12	0.581	0.235 (inactive)	-0.137 (inactive)	0.914 (inactive)	2.9	0.231 (inactive)	-0.112	1.11	-0.494	-0.202
COC(=O)[C@@]1(Cc2ccccc2)[C@H]2c3cc(C(=O)N4CCCC4)n(Cc4ccsc4Br)c3C[C@H]2CN1C(=O)c1ccccc1	0.12	0.333 (inactive)	1.22 (inactive)	1.35 (inactive)	3.43	-0.575 (inactive)	0.41	-0.142	1.05	0.272
COc1ccc([Si](C)(C)[C@H]2[C@H](CCn3cc([C@H](O)c4ccccc4)nn3)O[C@@]3(C(=O)N(Cc4ccc(N5CCOC5=O)cc4)c4ccccc43)[C@@H]2C)cc1	-0.562	1.75 (inactive)	1.78 (inactive)	3.45 (inactive)	-0.241	0.28 (inactive)	-0.0713	-1.49	-0.865	-0.227
COc1ccc([Si](C)(C)[C@H]2[C@H](CCn3cc([C@H](O)c4ccccc4)nn3)O[C@@]3(C(=O)N(Cc4ccc(N5CCC5=O)cc4)c4ccccc43)[C@@H]2C)cc1	1.57	-0.509 (inactive)	0.158 (inactive)	2.14 (inactive)	0.588	1.15 (inactive)	-0.184	1.05	0.698	-0.0953
C=CCN1C(=O)[C@@]2(O[C@@H](CCO)[C@H]([Si](C)(C)c3ccc(OC)cc3)[C@H]2C)c2cc(N3C(=O)c4ccccc4Oc4ccccc43)ccc21	0.0455	1.34 (inactive)	0.237 (inactive)	9.42 (active)	1.65	2.15 (inactive)	-0.0665	0.514	0.612	-0.135
C[N+](C)(C)CCCC[C@@H]1NC(=O)[C@@H]2C[C@H](C(=O)O)[C@H](c3ccc(O)cc3)N2C1=O	-0.701	0.151 (inactive)	0.229 (inactive)	-1.27 (inactive)	-0.972	0.0772 (inactive)	-0.0943	-0.342	-0.694	-0.269
COC(=O)c1c(CC[C@@H](CO)NC(=O)N[C@H](Cn2cc(-c3ccccc3C)nn2)C(C)C)oc(C(C)=O)c1C(=O)OC	-0.469	-0.147 (inactive)	-0.644 (inactive)	0.467 (inactive)	-0.351	0.537 (inactive)	-0.29	-0.0001	-0.465	-0.218
